# Source: PubChem (National Center for Advancing Translational Sciences (NCATS))
# Rows were chosen to be rich in hits. Some 11% of all compounds tested hit in one or more screens of this group.
# VDR inh – Inhibitors of the vitamin D receptor (VDR): qHTS. AID 504847, 2011. VDR-SRC2-3 peptide fluorescence polarization, 2 h. Vitamin D3 receptor (Homo sapiens), P11473. 400,000 tested, 0.93% active. Potency, µM, inactives show max response, negative = inhibition, usual class: inhibitors; further: on the % scale 0 is the no-effect control and ±100 the full control effect
#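 After 23 nl compound addition and a short centrifugation, plates sat for 2 hours at ambient temperature; polarization of fluorescence then indicated loss of VDR binding to peptide SRC2-3.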
# PLK1 PBD block – qHTS for Inhibitors of PLK1-PDB (polo-like kinase 1 - polo-box domain): Primary Screen; Serine/threonine-protein kinase PLK1 (Homo sapiens), P53350; Plk1 PBD binding of FITC phosphopeptide, fluorescence polarization; Potency, µM, inactives show max response, negative = inhibition, most hits filed as inhibitors; 360,000 tested, 2.8% active; AID 720504, 2013; further: series mostly up to about 57 µM; on the % scale 0 is the no-effect control and ±100 the full control effect; nearly all actives have a fitted effect of over 65% in size
# G9a block – qHTS Assay for Inhibitors of Histone Lysine Methyltransferase G9a. Histone-lysine N-methyltransferase EHMT2 (Homo sapiens), Q96KQ7. G9a H3K9 monomethylation, AlphaScreen, 2 h. 350,000 tested, 8.8% active. Potency, µM (top dose mostly 102 µM), for inactives: top-dose activity, negative = inhibition, usual class: inhibitors. AID 504332, 2011; further: on the % scale 0 is the no-effect control and ±100 the full control effect; nearly all actives have a fitted effect of over 75% in size
#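 Using a bead-based AlphaScreen, monomethylated H3K9 product from 2 h room-temperature reactions (G9a 20 nM, peptide 500 nM, SAM 20 uM) was detected with 0.5 ug/mL rabbit anti-H3K9me1 antibody.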
# JMJD2A Tudor inh – qHTS Assay for Inhibitors of JMJD2A-Tudor Domain | AlphaScreen JMJD2A-Tudor / H3K4me3 peptide binding | Potency, µM (top dose mostly 114 µM), without a hit: at the highest dose activity change, negative = inhibition, most hits filed as inhibitors | 390,000 tested, 4.4% active; further: on the % scale 0 is the no-effect control and ±100 the full control effect; nearly all actives have a fitted effect of over 50% in size
# Target sequence (O75164 whole entry, looked up, the tested form may be a part): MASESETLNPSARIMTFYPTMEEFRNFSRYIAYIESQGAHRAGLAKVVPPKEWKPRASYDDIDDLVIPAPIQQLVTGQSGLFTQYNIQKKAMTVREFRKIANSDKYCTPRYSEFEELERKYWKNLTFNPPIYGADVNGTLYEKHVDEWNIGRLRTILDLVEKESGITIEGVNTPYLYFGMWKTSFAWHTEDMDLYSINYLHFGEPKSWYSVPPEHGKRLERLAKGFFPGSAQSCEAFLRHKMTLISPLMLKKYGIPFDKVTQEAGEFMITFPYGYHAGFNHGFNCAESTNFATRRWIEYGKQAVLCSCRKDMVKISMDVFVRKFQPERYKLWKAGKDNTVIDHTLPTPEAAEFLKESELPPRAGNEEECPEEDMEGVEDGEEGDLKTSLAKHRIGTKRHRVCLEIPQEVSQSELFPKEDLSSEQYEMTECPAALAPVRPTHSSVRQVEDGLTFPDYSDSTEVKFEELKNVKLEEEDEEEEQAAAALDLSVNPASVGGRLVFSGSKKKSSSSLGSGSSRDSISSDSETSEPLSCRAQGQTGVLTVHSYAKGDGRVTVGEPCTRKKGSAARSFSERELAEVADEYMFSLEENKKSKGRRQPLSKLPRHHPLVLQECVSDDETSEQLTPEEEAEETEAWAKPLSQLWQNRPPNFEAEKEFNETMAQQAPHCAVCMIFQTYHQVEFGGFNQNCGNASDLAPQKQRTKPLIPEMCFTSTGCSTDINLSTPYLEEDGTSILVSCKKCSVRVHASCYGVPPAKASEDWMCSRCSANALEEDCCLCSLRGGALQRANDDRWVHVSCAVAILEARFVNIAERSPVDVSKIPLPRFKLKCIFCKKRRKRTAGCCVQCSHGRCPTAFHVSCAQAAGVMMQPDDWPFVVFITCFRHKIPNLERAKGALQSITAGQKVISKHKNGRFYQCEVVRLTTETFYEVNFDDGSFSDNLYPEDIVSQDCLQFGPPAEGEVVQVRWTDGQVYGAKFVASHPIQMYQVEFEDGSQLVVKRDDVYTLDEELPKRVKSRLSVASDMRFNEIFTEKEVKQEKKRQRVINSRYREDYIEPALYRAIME
# BAZ2B block – qHTS Assay for Inhibitors of BAZ2B; 360,000 tested, 4.4% active; AID 504333, 2011; AlphaScreen BAZ2B-H3K14Ac peptide displacement; Potency, µM (doses to about 114 µM), for the others: top-dose activity change, negative = inhibition, most hits filed as inhibitors; Bromodomain adjacent to zinc finger domain protein 2B (Homo sapiens), Q9UIF8; further: on the % scale 0 is the no-effect control and ±100 the full control effect; nearly all actives have a fitted effect of over 60% in size
#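 AlphaScreen displacement of biotin-H3(5-23)K14Ac peptide (50 nM final) from BAZ2B (50 nM final) in PBS pH 7.4, 0.01% Tween-20; complex preformed 30 min RT, then compounds (top 110 uM) 30 min RT, beads 20 min dark.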
# HP1b chromo inh – HTS for Inhibitors of HP1-beta Chromodomain Interactions with Methylated Histone Tails; Chromobox protein homolog 1 (Homo sapiens), P83916; AlphaScreen HP1-beta / biotin-H3K9me3 peptide binding; Potency, µM (highest dose often 114 µM), inactives show at the top dose activity change, negative = inhibition, hits mostly inhibitors; 390,000 tested, 0.56% active; further: nearly all actives have a fitted effect of over 70% in size
#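 HP1-beta protein (50 nM final) preincubated 30 min at room temperature with biotinylated H3(1-18)K9me3 peptide (50 nM) in PBS pH 7.4, 0.01% Tween-20, then compound added for 30 min. AlphaScreen streptavidin donor/nickel chelate acceptor beads (10 ug/mL final), 30 min dark, luminescence read.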
# * marks the source's active call; other numbers are inactive results; u = inconclusive; x = no result shown; ! = not confirmed by another sample; [ ] = remark or other dose. The call rests on the fitted dose curve; in most records, active means well fitted curve in the direction sought with a large enough effect; inconclusive means small, poorly fitted or top-dose-only effect, or another doubt; inactive means no such curve, though single readings can be large; an effect the other way counts as inactive or inconclusive. Potency means the concentration at half of the fitted maximal effect.
SMILES,VDR inh,PLK1 PBD block,G9a block,JMJD2A Tudor inh,BAZ2B block,HP1b chromo inh
O=C(c1ccncc1)N1CCC[C@@]2(CCN(c3cccc(-c4ccccc4)c3)C2)C1,39.8µM*,x,-15.4%[12.7 µM],x,x,x
Cc1cc2c(s1)c1cnn(Cc3ccc(Br)cc3)c(=O)c1n2C,x,x,x,-32.9%,x,x
COc1ccc(C(=O)NCc2cnn(C)c2C)cc1OC1CCN(C(C)C)CC1,-0.4%,-10.4%,x,-13.2%,-0.6%,9.9%
CC(C)(C)C1(C)OC(=O)C(=Cc2ccc(OCC(=O)Nc3ccccc3)cc2)C(=O)O1 (stereo not given),10.6%,2.38µM*,0.0%[59 µM],-10.4%,8.1%,41.3%
CCOC(=O)c1nn(-c2ccccc2C)c(=O)c(C#N)c1C,-0.2%,-5.6%,89.1µM*,-4.7%,5.9%,21.3%
O=C(CCCc1ccccc1)Nc1ccc(Br)cc1F,22.4µM*,6.7µM*,-148.8%,u,-24.4%,7.5%
NC(=O)CN1C(=O)C2CCCCN2C(=O)c2ccccc21 (stereo not given),-6.9%,-0.3%,9.4%[59 µM],2.0%,2.7%,34.1%
CNC(=O)CC1C(=O)N(c2ccc(OC)cc2)C(=S)N1NC(=O)c1cccc(F)c1 (stereo not given),-3.2%,-23.7%,12.7%,-7.8%,2.5%,25.3%
CC1=C/C(=N\N=C2\NC(=O)C(CC(=O)Nc3ccccc3)S2)CC(C)(C)C1 (stereo not given),-16.9%,23.8µM*,-33.1%,u,0.1%,7.0%
C#CCOCCOCCOCCNc1nc(N2CCN(C(=O)[C@H]([C@@H](C)CC)n3cc(CCCCN)nn3)CC2)nc(N2CCN(C(=O)[C@H](C)n3cc(CCC(=O)O)nn3)CC2)n1,0.8%,-1.7%,79.4µM*,-20.1%,u,6.8%
CCOc1cc(/C=N/O)ccc1OCc1ccc([N+](=O)[O-])cc1,u,23.8µM*,19.7%[59 µM],-35.5%[57.1 µM],-33.0%,u
CCOc1cccc(C2C(C(=O)c3ccco3)=C(O)C(=O)N2c2nnc(C)s2)c1 (stereo not given),0.6%,-13.3%,u,u,u,32.8%
Nc1nc(NCC2CCC(CNS(=O)(=O)c3cccc4ccccc34)CC2)nc2ccccc12 (stereo not given),118.5%,x,25.1µM*,x,x,x
COc1cccc(-c2cc(C(=O)NCc3ccc(F)cc3)no2)c1,2.2%,x,2.9%[59 µM],-15.7%,7.1%,6.8%
CCCCCCN1C=C/C(=C\C=C(C#N)C#N)c2ccccc21,u,2.1%,7.08µM*,2.82µM*,3.16µM*,u
Nc1nonc1-n1nnc(C(=O)N/N=C/c2ccoc2)c1-c1ccccc1,-7.9%,-9.7%,-11.4%,2.1%,-0.7%,45.5%
COc1ccccc1NS(=O)(=O)c1cc([N+](=O)[O-])ccc1N/N=C/c1sc(N2CCOCC2)nc1-c1ccccc1,-21.4%,17.2%,39.8µM*,-11.8%,u,u
C=CCC1NCCc2c(Br)cccc21 (stereo not given),21.0%,-12.0%,22.4µM*,-19.6%,-20.6%,31.2%
CC1(C)CC2(CC(c3ccc(F)cc3)c3ccc(O)cc3O2)NC(=S)N1 (stereo not given),-10.7%,-13.5%,u,u,u,10.1%
COc1ccc(OC)c(CN2CCN(C(=O)c3ccc(S(=O)(=O)N4CCCCCC4)cc3)CC2)c1,x,-0.1%,x,x,x,x
COc1cc(C2C(C#N)=C(N)Oc3cc(N(C)C)ccc32)cc2c1OCO2 (stereo not given),14.4%,0.4%,u,50.1µM*,44.7µM*,u
COc1ccc2cc(OCC(=O)NNC(=O)Nc3ccc(F)cc3)ccc2c1,8.5%,-6.1%,x,-11.8%,-5.7%,8.4%
O=C(Nc1ccc(F)cc1)c1ccc(-n2cncn2)c([N+](=O)[O-])c1,1.3%,-1.7%,u,-19.4%,-33.5%,18.4%
CC(C)Oc1ccc(CNC(=O)c2ccc3c(c2)N(Cc2ccc(F)cc2)CCS3)cc1,1.1%,x,1.1%[59 µM],-16.7%,-0.2%,30.6%
CCOc1ccc(CCN2C(=S)N([C@@H](CC(C)C)CN3CCC[C@@H]3CN3C(=S)NC[C@@H]3Cc3ccccc3)C[C@@H]2Cc2ccc(O)cc2)cc1,x,3.2%,x,x,x,x
SMILES,VDR inh,PLK1 PBD block,G9a block,JMJD2A Tudor inh,BAZ2B block,HP1b chromo inh
COc1ccc(/C=N/NC(=O)c2ccccc2F)cc1CN1CCN(c2ccc(F)cc2)CC1,-1.3%,-3.5%,-50.9%[59 µM],-25.2%,50.1µM*,-18.5%
CC(=O)Cc1nsc(Nc2ccccc2)n1,-15.2%,-6.5%,79.4µM*,1.4%,7.7%,18.6%
Cc1onc(-c2ccccc2)c1C(=O)Nc1ccc(S(=O)(=O)N2CCOCC2)cc1,-6.4%,-19.1%,50.1µM*,-9.1%,5.3%,-1.7%
CC(C)(C)c1ccc(/C=N/N2CCN(c3ccccn3)CC2)cc1,-1.8%,4.9%,x,-25.3%,-13.9%,-5.3%
COc1ccc(/C=C/C(=O)c2ccc([N+](=O)[O-])o2)cc1,-16.0%,-20.6%,7.8%[12.7 µM],-23.9%,1.1%,12.4%
CCOc1ccc(-c2cc(CCCC(=O)NCCc3cc(OC)c(OC)c(OC)c3)no2)cc1,4.9%,x,-0.5%[59 µM],-19.5%,-15.9%,25.2%
CCCOc1ccc(CSc2ncn[nH]2)cc1,u,2.67µM*,12.6µM*,3.16µM*,1.2%,u
Cc1cccc(-n2cc(C(=O)O)c(=O)cc2C)c1,-12.8%,-1.7%,22.4µM*,44.7µM*,-38.3%,-4.3%
CCOC(=O)c1nn(-c2ccc(C)c(C)c2)c(=O)c(C#N)c1C,-16.0%,-4.1%,44.7µM*,-26.6%,-38.1%,28.9%
Cc1[nH]c2ccccc2c1C(c1ccncc1)N1CCN(c2ccccn2)CC1 (stereo not given),-28.0%,-23.7%,22.4µM*,-35.4%,u,u
O=C1/C(=C/c2ccncc2)SC(=S)N1Nc1ccccc1,50.1µM*,5.32µM*,31.6µM*,u,u,u
Cc1c(C(=O)O)sc2nc(/C=C/c3ccccc3OC(F)F)[nH]c(=O)c12,11.0%,-24.0%,u,15.8µM*,70.8µM*,u
COc1ccc(CNC(=O)C(c2ccco2)N(C(=O)c2snc(C(N)=O)c2N)c2cccc(OC)c2)cc1 (stereo not given),2.4%,-14.3%,14.6%,-0.7%,3.4%,22.4%
CC(=O)NN1C(=O)/C(=C\c2ccccc2)SC1=S,-10.8%,5.2%,11.9%,-26.1%,-28.5%,25.3%
CO[C@H]1/C=C/O[C@@]2(C)Oc3c(C)c(O)c4c(O)c(c5c(c4c3C2=O)NC2(CCN(CC(C)C)CC2)N=5)=NC(=O)/C(C)=C\C=C\[C@H](C)[C@H](O)[C@@H](C)[C@@H](O)[C@@H](C)[C@H](OC(C)=O)[C@@H]1C,39.8µM*!,-7.6%,u,u,x,-19.5%
